From PubChem BioAssay AID1851 (National Center for Advancing Translational Sciences (NCATS), 2009)
About 2,600 (16%) of roughly 16,000 compounds were called active. About 20% were inconclusive and are not listed. Calls follow the shape of the dose curve; as a rule, active = well fitted curve in the direction sought with a large enough effect; inconclusive = small, poorly fitted or top-dose-only effect, or effect the other way; inactive = no such curve, though single readings can be large or run the other way. The list is a sample of the results.

biological target: Cytochrome P450 2D6 (Homo sapiens) (UniProt P10635); assay: Cytochrome panel assay with activity outcomes; conditions: recombinant CYP, pro-luciferin dealkylation, luminescence, p450-cyp2d6; series mostly up to 57.1 µM; activity, negative = inhibition: at the top concentration
% is scaled to controls: 0 for no effect and ±100 for the full control effect.

Sequence of Cytochrome P450 2D6 (Homo sapiens) (P10635 whole entry, looked up): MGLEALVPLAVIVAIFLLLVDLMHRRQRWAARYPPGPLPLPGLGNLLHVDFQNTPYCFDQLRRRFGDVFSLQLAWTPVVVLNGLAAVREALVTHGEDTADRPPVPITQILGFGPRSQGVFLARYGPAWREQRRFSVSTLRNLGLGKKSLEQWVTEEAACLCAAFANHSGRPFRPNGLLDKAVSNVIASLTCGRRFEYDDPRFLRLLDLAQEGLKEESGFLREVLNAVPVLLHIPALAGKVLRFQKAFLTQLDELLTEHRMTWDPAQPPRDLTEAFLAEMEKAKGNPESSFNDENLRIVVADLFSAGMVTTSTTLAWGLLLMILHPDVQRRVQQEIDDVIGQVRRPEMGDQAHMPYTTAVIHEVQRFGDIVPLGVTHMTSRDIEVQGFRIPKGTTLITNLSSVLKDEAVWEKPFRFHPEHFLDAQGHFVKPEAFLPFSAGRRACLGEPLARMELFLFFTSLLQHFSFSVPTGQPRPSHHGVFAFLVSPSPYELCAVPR

SMILES	activity, negative = inhibition	AC50
CCc1ccc2c(-c3cccc(Cl)c3)nc(=O)n(CC)c2n1	-15% (inactive)	–
c1ccc2cc(NCNc3ccc4ccccc4c3)ccc2c1	–	1 µM (active)
CCc1cc2c(Sc3nc4ccccc4s3)ncnc2s1	-1.72% (inactive)	–
COC(=O)c1[nH]c2ccc(Br)cc2c1NC(=O)Oc1ccccc1	-5.73% (inactive)	–
Cc1csc(NC(=O)CNS(=O)(=O)c2cccs2)n1	1.06% (inactive)	–
CCCn1nc(NC(=O)CC(C)C)c2cc3ccccc3nc21	-8.32% (inactive)	–
Cc1ccc(C)c(S(=O)(=O)NCc2ccc(C(=O)N3CCC(Cc4ccccc4)CC3)cc2)c1	-14.3% (inactive)	–
CCCCNCCOCCSc1ccc(Cl)cc1	–	1.58 µM (active)
COc1ccc(C(=O)/C=C2/c3ccccc3CC(C)(C)N2C)cc1	–	0.282 µM (active)
CC(C)NC(=O)c1ccc2c(=O)n(Cc3ccco3)c(=S)[nH]c2c1	-2.05% (inactive)	–
CCOC(=O)C1=C(CSc2nc3ccccc3s2)NC(=O)NC1c1cccc([N+](=O)[O-])c1 (configuration not stated)	-18.2% (inactive)	–
Cc1ccc(NC(=O)Cn2nc([N+](=O)[O-])c(Br)c2C)cc1C	-22.2% (inactive)	–
Cc1cccc(CNc2nc(-c3ccc4c(c3)OCO4)nc3ccccc23)c1	–	20 µM (active)
CC1(C)CC(=O)C2=C(C1)N(Cc1cccnc1)C(=O)C2(NC(=O)c1cccnc1)C(F)(F)F (configuration not stated)	12.6% (inactive)	–
CC(=O)N1CCC[C@@]2(CCN(Cc3nccs3)C2)C1	2.01% (inactive)	–
Clc1ccc(-c2ccnc(Oc3cc(Cl)ccc3Cl)n2)cc1	12.1% (inactive)	–
COC(=O)c1cc(NC(=O)/C=C/c2ccc3c(c2)OCO3)cc(C(=O)OC)c1	-15.2% (inactive)	–
COc1ccc(CNc2ncnc3ccc(-c4ccccc4OC)cc23)c(OC)c1	–	inactive
CCOc1c2ccc(C(=O)NCc3ccco3)cc2nn1CC	-22.5% (inactive)	–
CN1CCN(c2ncc3ncc(=O)n(Cc4ccc(F)cc4)c3n2)CC1	-8.01% (inactive)	–
COc1ccc(-n2c(=O)cnc3cnc(N4CCNCC4)nc32)cc1	4.72% (inactive)	–

SMILES	activity, negative = inhibition	AC50
O=c1c(-c2ccccc2)nc2cnc(N3CCOCC3)nc2n1Cc1cccs1	10.8% (inactive)	–
O=C(OCC(=O)c1cccs1)c1cccc(C(=O)OCC(=O)c2cccs2)n1	–	4.47 µM (active)
Cc1cc(N2CCOCC2)ccc1/C=C1\SC(=O)N(C(C)C)C1=O	-6.56% (inactive)	–
N#C/C(=C\c1cc(Cl)cc(Cl)c1O)C(=O)NC1CCCCC1	-19.5% (inactive)	–
ClC(Cl)(Cl)C(N1CCN(c2ccccc2)CC1)N1CCN(c2ccccc2)CC1	4.26% [at 11.4 µM] (inactive)	–
O=c1c(CCc2ccccc2)nc2cnc(Oc3cccc(Cl)c3)nc2n1C[C@H]1CCCO1	-3.35% (inactive)	–
CC1CCN(CC(=O)N2c3ccccc3Sc3cc4ccccc4cc32)CC1	–	3.98 µM (active)
CCOC(=O)c1nnn(-c2nc(OC)nc(N3CCCCC3)n2)c1-c1ccccc1	–	17.8 µM (active)
CCOC(=O)c1[nH]c2cc(OC)c(OC)cc2c1NC(=O)c1nonc1C	-3.37% (inactive)	–
COc1ccc(Cc2nnc(NC(=O)c3ccco3)s2)cc1	6.69% (inactive)	–
O=[N+]([O-])C(/C=C(\Cl)[N+](=O)[O-])=C1N(Cc2ccc(Cl)nc2)CCN1Cc1ccc(Cl)nc1	–	15.8 µM (active)
COc1ccccc1CN(Cc1cc2cc(C)cc(C)c2[nH]c1=O)Cc1nnnn1CC1CCCO1 (configuration not stated)	-28.2% (inactive)	–
CCNc1nc(Sc2ccc(C)cc2)cc(C(F)(F)F)n1	-17.6% (inactive)	–
CCOc1ccc(C(Nc2ccc(C)cc2)P2(=O)OCC(C)(C)CO2)cc1 (configuration not stated)	17.8% (inactive)	–
Cc1ccc(C2CC(=O)c3cnc(N4CCc5ccccc5C4)nc3C2)cc1 (configuration not stated)	3.43% (inactive)	–
COc1ccc(NC(=O)CSc2ccc3c4c(cccc24)C(=O)c2ccccc2-3)cc1	-17.2% (inactive)	–
O=[N+]([O-])c1ccc(Nc2nc(N/N=C\c3ccc4c(c3)OCO4)nc(N3CCCCC3)n2)cc1	8.9% (inactive)	–
Cc1cc(N2CCOCC2)ncc1[N+](=O)[O-]	-3.47% (inactive)	–
Cc1cc2ccccc2c[n+]1CC(O)C[n+]1cc2ccccc2cc1C	–	0.0251 µM (active)
O=C(CCc1ccccc1)NNC(=S)NC(=O)c1ccccc1	-21.2% (inactive)	–
CC(=O)C1C(c2ccccc2OC(F)F)NC(=O)NC1(O)C(F)(F)F (configuration not stated)	-3.96% (inactive)	–

SMILES	activity, negative = inhibition	AC50
CCc1ccc(OCC(=O)Nc2ccc(-c3nc4ccccc4o3)c(O)c2)cc1	13% (inactive)	–
OC(CNCc1ccc(F)cc1)(c1ccc(F)cc1)c1ccc(F)cc1	–	0.794 µM (active)
CCc1noc(C)c1C(=O)Nc1nc(-c2cc(C)ccc2C)c(C)s1	-10.5% (inactive)	–
COc1ccc(-c2nc3cnc(N4CCNCC4)nc3n(Cc3cccs3)c2=O)cc1	-6.46% (inactive)	–
COc1ccc(C(=O)Nn2cnc3ccccc3c2=O)c(OC)c1	-18.9% (inactive)	–
COCCNC(=O)CCn1nc(-c2ccc(Cl)cc2)ccc1=O	-2.97% (inactive)	–
COc1ccc(Cc2nnc(NC(=O)c3ccc(Cl)c([N+](=O)[O-])c3)s2)cc1	9.11% (inactive)	–
CO[C@@H](C(C)C)[C@@H](C)[C@@H]1OC(=O)C[C@@H]1O	-14.8% [at 11.4 µM] (inactive)	–
CCOC(=O)Cn1c(-c2ccccc2)nc2ccccc2c1=O	-14.6% (inactive)	–
Fc1ccc(Nc2ccnc(-c3ccc4c(c3)OCO4)n2)cc1	–	10 µM (active)
Fc1ccc(CSc2ncnc3sc4c(c23)CCCC4)cc1	-16.6% (inactive)	–
Cc1nc2cnc(N3CCN(C)CC3)nc2n(CCc2ccccc2)c1=O	–	2.51 µM (active)
CN(C(=S)NC(=O)c1ccccc1Br)C1CCCCC1	-19% (inactive)	–
N[C@@H](Cc1nn[nH]n1)C(=O)O	7.47% [at 11.4 µM] (inactive)	–
Clc1ccc(COC(Cn2ccnc2)c2ccc(Cl)cc2Cl)c(Cl)c1 (configuration not stated)	–	1 µM (active)
CC(=O)c1cc(NC(=O)c2cccc(C(F)(F)F)c2)c(=O)oc1/C=C/N(C)C	-1.04% (inactive)	–
CC(=O)C1=NOC(CNC(=O)c2c(-c3ccccc3Cl)noc2C)C1 (configuration not stated)	-4.95% (inactive)	–
Cn1cnc([N+](=O)[O-])c1SCC(=O)O	-1.18% [at 11.4 µM] (inactive)	–
COc1ccc(C(=O)Nc2cc(Cl)ccc2OC(=O)c2ccc(OC)cc2)cc1	-21.4% (inactive)	–
CC(=O)NCCc1c(Cc2ccccc2)[nH]c2ccccc12	-11.5% (inactive)	–
